Experimental data from the supplement of paper PMC3334620.
Over roughly 33,000 sequences, “E-score (-0.5 to 0.5)” has its median near -0.036; the highest 2% begin near 0.37. Shown is part of a subset that was picked to be rich in the highest values.

target: T1, Yer064c (UniProt P40041); test: PBM E-score (8-mer binding enrichment) (E-score (-0.5 to 0.5)); higher = stronger / more preferred TF binding; details: protein concentration: 200 nM; construct: GST-full length
T1 sequence: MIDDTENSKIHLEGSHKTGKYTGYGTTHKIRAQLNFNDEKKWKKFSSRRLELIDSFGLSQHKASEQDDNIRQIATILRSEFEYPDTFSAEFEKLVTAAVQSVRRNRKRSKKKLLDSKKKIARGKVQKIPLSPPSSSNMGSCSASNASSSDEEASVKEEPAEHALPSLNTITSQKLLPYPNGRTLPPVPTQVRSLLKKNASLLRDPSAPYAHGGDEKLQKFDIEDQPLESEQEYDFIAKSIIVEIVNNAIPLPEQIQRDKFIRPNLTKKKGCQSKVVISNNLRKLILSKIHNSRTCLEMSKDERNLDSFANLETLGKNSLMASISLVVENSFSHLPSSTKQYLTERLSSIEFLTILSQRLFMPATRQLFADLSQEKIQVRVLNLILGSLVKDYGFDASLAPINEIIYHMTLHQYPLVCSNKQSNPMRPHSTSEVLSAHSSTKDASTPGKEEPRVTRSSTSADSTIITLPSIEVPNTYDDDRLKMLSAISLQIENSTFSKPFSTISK
Protocol: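 Universal 'all 10-mer' protein binding microarrays (Agilent AMADID 015681) probed with GST-tagged S. cerevisiae TFs (full-length or DBD) made by in vitro transcription/translation (PURExpress), about 100-200 nM. Bound TF was detected with fluorescent anti-GST. Each ungapped 8-mer (which stands for itself and its reverse complement) is scored by the PBM enrichment score (E-score), a modified Wilcoxon-Mann-Whitney statistic from -0.5 to +0.5, computed with the Universal PBM Analysis Suite. Scale: above 0.35 generally sequence-specific binding.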

Sequence | PBM E-score
AGGAGTTG | -0.0388
ATACCCGA | -0.0409
CACTCTAA | 0.149
AGCGTCCG | -0.131
CGTGACTC | 0.481
CGTCTTCA | -0.115
AGAGTCGG | 0.326
AGGTGACG | -0.188
ATCATGAA | 0.266
AGTCAGAT | 0.427
GTCTTGTA | 0.0119
CAATCAAG | 0.212
CCAGAGGA | 0.00907
GGAGTCTA | 0.172
CGCGACAA | 0.124
CCTTCTGA | -0.0564
CTAGAGTC | 0.366
AGGACTAT | 0.31
GTAAGTAA | 0.0006
CCTAGTCC | 0.0749
TACGTCAA | -0.153
CGTAGTCA | 0.483
GAACAGCA | -0.175
CCAGATGC | 0.0961
ATTGACTC | 0.445

Sequence | PBM E-score
ACCTTGGA | -0.0702
AGTGATTC | 0.405
CCTACCCA | -0.0884
AATCACCG | 0.42
GGAATCCC | -0.166
GGCCTACA | -0.0963
TCTAATAA | 0.115
GCTCCAAC | -0.164
CGAGAATC | 0.117
GGAATCAA | 0.257
AACTCGAC | 0.0909
CGAGTCAA | 0.444
GGTCGTAC | -0.205
AGAATCAT | 0.44
AGCCCAAA | 0.141
CGGGTGCC | -0.315
AAGCGACA | -0.208
GTTTTGGA | 0.197
CCTTAGTA | -0.0218
GACTCTGC | 0.376
GCGCCATA | -0.26
CGTTAGTC | 0.45
AACAGCAG | -0.26
CACTCGCC | -0.0244
GCGAATCA | 0.414

Sequence | PBM E-score
ATCAGTCG | 0.296
GCGAGTAA | 0.206
GGCCTGAC | 0.109
ACTCACGG | 0.376
CTAATTAG | 0.175
AGGTGCAC | -0.143
ACGGACCA | -0.125
ACTTTCTG | 0.208
AACGCACA | -0.185
CGAAGTCA | 0.437
CCGGGTAA | -0.0414
ATTCCTAA | 0.183
GTTGATTA | 0.381
GACACGCA | -0.104
AGAGAGTC | 0.409
GAGCACGC | -0.163
GGGAATAA | -0.128
AAATAGTC | 0.382
AAAGTGAG | 0.188
ATGTCTCC | 0.216
GAGTCACA | 0.493
CATCATAA | 0.0722
GCCTATCC | -0.207
ACCCCTTA | -0.00226
GGGCGCAC | -0.321

Sequence | PBM E-score
TCGTCGCA | -0.0159
CGTGACGA | 0.0595
GCTGTAGA | -0.0534
CGCGGTAG | -0.0407
AGTCTTCA | 0.408
ACAAGACG | -0.027
AGTTGCCC | 0.00742
AAGAGTCG | 0.423
AAAGAGCA | -0.0916
CTGATTAC | 0.375
CGCTACGC | -0.323
ATAGCTGC | 0.00331
TCGTCAGA | -0.15
GACTACCC | 0.42
AGGTCACC | 0.00721
GACGTTCA | -0.12
AATATGGA | -0.0374
GGACTAAA | 0.331
ATTCATGC | 0.137
AAGGGATG | -0.176
AGACTATC | 0.35
CAGGACTC | 0.344
ATGACAAG | 0.0335
CAGATTAA | 0.183
